In PubChem BioAssay (NCI) one finds growth data, which are given here for 38 compounds.

Structures are written as SMILES. The panel holds about 83,000 compounds, 20% with a hit somewhere; the sample as a whole holds those more often.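 Note: values are percent growth. 100 is the growth of untreated cells, values between 100 and 0 indicate rising inhibition; between -100 and 0 indicates cell death.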 Unmarked numbers belong to inactive results. The source made the active and inactive calls. The calls were made as follows: active = growth percent below 10; inactive = the rest.

The test system of this assay is HCT-15 colon. As to the kind of experiment: NCI-60 one-dose screen, 48 h (100 = growth as untreated, 0 = no growth, -100 = all killed). The note with it: 10 µM unless noted.
In the case of `C[C@H]1[C@@H]2[C@H]3CC[C@@H]4[C@@]5(C)Cc6c([nH]c7ccccc67)C(C)(C)[C@@H]5CC[C@@]4(C)[C@]3(C)CC[C@]23CO[C@]1(C)[C@@H](C(=O)/C=C/c1ccccn1)C3`, the growth was 85.9%.

Turning to `CCCC1CCCCN1C(=O)OCC(C)C` (stereo not drawn), the growth is 108%.

Regarding `N#CC1C(=N)Cc2ccccc2-c2ccccc21` (stereo not drawn), the growth was 37.9%.

As for `Cc1cc(C)nc(NC(N)=NCCc2ccccc2)n1`, the growth is 55%.

Take `N=c1c(S(=O)(=O)c2ccccc2)cc2c(=O)n3ccccc3nc2n1C1CCCC1`: the growth is 86.2%.

Take `CCOc1ccc(NC(=O)c2ccccc2-c2ccccc2C(=O)O)cc1`: the growth was 106%.

With `CCCCC[C@H]1C/C=C2/C(=O)C=C[C@@H]2C/C=C\CCCC(=O)O[C@@H](CCCCC)C/C=C2/C(=O)C=C[C@@H]2C/C=C\CCCC(=O)O1`, the growth is -54.5% (active).

Turning to `CC(C)=CCC/C(C)=C/CC/C(C)=C/CC/C(C)=C/CSC[C@H](NC(=O)CCCCCN1CCN(C)CC1)C(=O)NC1CCCCC1`, the growth was 24%.

As for `O=C(/C=C/c1ccc2ccccc2c1)Nc1ncc(Cc2ccccc2)s1`, the growth was 55.7%.

Regarding `C=C(C)[C@@H]1CC[C@]2(C(=O)O)CC[C@]3(C)[C@H](CC[C@@H]4[C@@]5(C)C/C(=C/c6ccc(OC)cc6)C(=O)C(C)(C)[C@@H]5CC[C@]43C)[C@@H]12`, the growth is 5.16% (active).

With `COc1ccc2c(c1)c(-c1nc(-c3cn(C)c4ncccc34)cs1)cn2CCCN1CCCCC1`, the growth was -69.9% (active).

As to `C#CCC(C)(O)/C=C/C1=C(C)CCCC1(C)C` (stereo not drawn), the growth was 107%.

Turning to `C=C(C)[C@@H]1CC[C@]2(C=NCCCNCCCCNCCCN)CC[C@]3(C)[C@H](CC[C@@H]4[C@@]5(C)CCCNC(C)(C)[C@@H]5CC[C@]43C)[C@@H]12`, the growth is 82.6%.

With `Nc1ccc(Br)cn1`, the growth was 102%.

Regarding `COc1cccc(-c2nn(-c3ccccc3)cc2-c2ccnc(NCCNS(=O)(=O)c3ccc(Cl)cc3)c2)c1`, the growth is 24.1%.

As for `COc1ccc(C2CC(=O)c3c(nc4ccc(Cl)cc4c3N)C2)cc1` (stereo not drawn), the growth was 92.5%.

Turning to `COc1cc2c(cc1-c1c(C)noc1C)ncc1nc(C3CCC(F)(F)CC3)n([C@@H](C)COC(F)F)c12`, the growth is 13.4%.

Turning to `CC1(n2nnnc2N2CCCN(c3ncccc3N)CC2)CCC1`, the growth was 58.3%.

As to `O=C(O[C@@H]1Cc2c(O)cc(O)cc2O[C@@H]1c1cc(O)c(O)c(O)c1)c1cc(O)c2c(c1)OCO2`, the growth is 104%.

`COc1cc(-c2nc(-c3ccccc3)c(-c3ccccc3)[nH]2)cc(OC)c1O`: the growth was 11.1%.

As to `C=C(C)[C@@H]1CC[C@]2(C(=O)O)CC[C@]3(C)[C@H](CC[C@@H]4[C@@]5(C)C/C(=C/c6cccc(I)c6)C(=O)C(C)(C)[C@@H]5CC[C@]43C)[C@@H]12`, the growth was 19.4%.

`NC1=NN=C2N(N)C(=O)c3cnn(-c4ccccc4)c3N2c2nc(-c3ccccc3)cc(-c3ccccc3)c21`: the growth was 99.8%.

For `CCSc1ncnc2c1ncn2C1OC(CO)C(O)C1O` (stereo not drawn), the growth was 30.9%.

Regarding `COc1ccc(-c2nc3ccccn3c2-c2nc3ccc(Cl)cc3[nH]2)cc1`, the growth is 89.1%.

Turning to `CC(=O)OC[C@]12CC[C@@H](/C(C)=N/O)[C@@H]1[C@H]1CC[C@@H]3[C@@]4(C)CCCNC(C)(C)[C@@H]4CC[C@@]3(C)[C@]1(C)CC2`, the growth was 60.1%.

For `OCC12CCCC(CO)(COC1)C2O` (stereo not drawn), the growth is 106%.

With `Cc1ccc(N(CC(=O)Nc2ccc(S(=O)(=O)N3CCC(N4CCCC4)CC3)cc2)S(=O)(=O)c2ccc(Cl)cc2)cc1`, the growth was -47.8% (active).

For the compound `CC[C@]12C=CCN3CC[C@@]4(c5cc([C@H]6CCC(=O)N6)c(OC)cc5N(C)[C@H]4[C@@](O)(C(=O)OC)[C@@H]1OC(C)=O)[C@@H]32`, the growth is 104% [2.5 µM].

In the case of `Brc1ccc(Cn2nnnc2-c2ccn(-c3ccccc3)n2)cc1`, the growth was 83%.

For the compound `COC(=O)c1cc(=O)nc(N/N=C/c2ccc(C)cc2)s1`, the growth is 86.2%.

For the compound `Cc1ccc2oc(=O)cc(-c3sc(N4CCCCC4)nc3-c3ccccc3)c2c1`, the growth was 96.9%.

On to `CC1(C)CC[C@]2(C(=O)Nc3ccccn3)CC[C@]3(C)C(=CC[C@@H]4[C@@]5(C)C/C(=C/c6ccncc6)C(=O)C(C)(C)[C@@H]5CC[C@]43C)[C@@H]2C1`, for which the growth is 15.3%.

For `Nc1c(C(=O)Nc2cccc3ccccc23)sc2nc3c(cc12)CCCC3`, the growth was 26.8%.

Consider `COc1ccc(OCC(CO)N2CCN(c3ccccc3)CC2)cc1` (stereo not drawn), for which the growth is 102%.

As to `Clc1ccc2[nH]cc(-c3nc(-c4c[nH]c5ncccc45)cs3)c2c1`, the growth is 1.33% (active).

For the compound `C=C(C)[C@@H]1CC[C@]2(CN)CC[C@]3(C)[C@H](CC[C@@H]4[C@@]5(C)CCC(=O)NC(C)(C)[C@@H]5CC[C@]43C)[C@@H]12`, the growth was 38.7%.

As for `C/C(=N\Nc1ccc2ccccc2n1)c1ccccn1`, the growth is 22.6%.

On to `C[N+](C)(CCCCCC[N+](C)(C)C1c2ccccc2-c2ccccc21)C1c2ccccc2-c2ccccc21`, for which the growth was 105%.
